# Screening data (PubChem)
# In the library only some 1% were active in any assay of this set; here they are far more common.
# RXFP1 antag: blocks the human relaxin receptor RXFP1. Q9HBX9. HEK293-RXFP1, relaxin-stimulated cAMP HTRF, 30 min; hits give low values. activity change, negative = inhibition, % at 57.5 µM. 350,000 compounds, 0.59% hits;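 active = activity change of -60% or lower, but not beyond a set lower limit; inconclusive = change between -60% and -40%, or beyond the set limit; inactive = change above -40%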; also: % is scaled to controls: 0 for no effect and ±100 for the full control effect
# gsp agonist: gsp mutant agonism | 340,000 compounds, 0.13% hits | AID 624287 | Potency, µM (titrated, usually from 76.9 µM), inactives show at the top dose activation (cAMP increase), hits mostly activators | gsp mutant cells, cAMP HTRF, 30 min; active = well fitted activation curve with a large enough effect; inconclusive = small, poorly fitted or top-dose-only effect, or another doubt; inactive = no such curve, though single readings can be large or run the other way; cell line not stated here;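 also: phosphodiesterase inhibitor Ro 20-1724 added with compounds to block cAMP breakdown; potency is read from the fitted curve at half-maximal effect; nearly all actives have a fitted effect of over 60% in size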
#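 Cells stably selected in G418 were plated at 2000/well, grown 16-24 hr, then given compounds in DMSO with the PDE inhibitor […] (300 uM solution added) for 30 min at 37C; cAMP was read by HTRF.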
# RXFP1 ag: RXFP1 (human) receptor agonism; Q9HBX9; HEK293T-RXFP1 cAMP TR-FRET, 30 min; response scale: percent of porcine relaxin response, buffer zero; Potency, µM (top dose mostly 57.5 µM), without a hit: at the top dose activation, most hits filed as activators; 370,000 compounds, 0.3% hits; AID 2676; active = well fitted activation curve with a large enough effect; inconclusive = small, poorly fitted or top-dose-only effect; also: potency is read from the fitted curve at half-maximal effect; % is scaled to controls: 0 for no effect and ±100 for the full control effect; nearly all actives have a fitted effect of over 60% in size
#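 HEK293T cells stably expressing RXFP1 were pretreated with the PDE4 inhibitor Ro 20174, exposed to compounds for 30 min at 37C, lysed, and cAMP was read by TR-FRET. Data normalized to buffer (basal) and 29 nM porcine relaxin (100%).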
# TSHR antag: blocks TSH signaling through the human TSH receptor | P16473 | TSHR-expressing cells, TSH-stimulated cAMP HTRF, 2 h; hits give low values | 330,000 compounds, 0.2% hits | AID 504810 | activity change, negative = inhibition, % at 11.5 µM;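 active = activity change below a set negative limit, meaning inhibition stronger than a set level, cut at about -70% in these data; inconclusive = activity change between two set negative limits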; also: % is scaled to controls: 0 for no effect and ±100 for the full control effect
# Target sequence (P16473 whole entry, looked up): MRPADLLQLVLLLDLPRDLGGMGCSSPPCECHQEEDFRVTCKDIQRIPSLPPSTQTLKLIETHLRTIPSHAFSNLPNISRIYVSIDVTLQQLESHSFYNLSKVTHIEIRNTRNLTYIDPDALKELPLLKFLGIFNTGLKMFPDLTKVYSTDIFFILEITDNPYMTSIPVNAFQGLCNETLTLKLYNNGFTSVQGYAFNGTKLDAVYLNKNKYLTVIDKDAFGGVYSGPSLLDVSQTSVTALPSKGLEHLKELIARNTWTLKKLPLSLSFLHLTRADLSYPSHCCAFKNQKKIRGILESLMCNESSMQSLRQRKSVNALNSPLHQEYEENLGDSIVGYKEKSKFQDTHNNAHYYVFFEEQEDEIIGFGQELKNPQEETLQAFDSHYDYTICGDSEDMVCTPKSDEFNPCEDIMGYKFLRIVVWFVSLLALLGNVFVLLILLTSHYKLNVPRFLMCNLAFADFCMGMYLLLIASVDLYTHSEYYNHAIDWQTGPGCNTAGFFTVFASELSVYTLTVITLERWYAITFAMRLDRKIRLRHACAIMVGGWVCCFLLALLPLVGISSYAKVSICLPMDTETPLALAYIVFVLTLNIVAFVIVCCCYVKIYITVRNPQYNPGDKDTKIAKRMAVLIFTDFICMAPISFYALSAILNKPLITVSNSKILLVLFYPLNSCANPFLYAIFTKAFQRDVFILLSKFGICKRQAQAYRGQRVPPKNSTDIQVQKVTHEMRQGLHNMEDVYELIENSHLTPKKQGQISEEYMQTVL
#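 TSHR-expressing cells, 200/well, pre-treated with compound, then stimulated with EC80 TSH (4nM final) for 2 hours at 37 deg C. cAMP measured by competitive HTRF: anti-cAMP cryptate antibody in lysis buffer plus cAMP-d2, read after 30 minutes at room temperature.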
# gsp antag: antagonizes gsp, the McCune-Albright syndrome mutation; Potency, µM (doses to about 76.9 µM), for the others: at the highest dose activity change, negative = inhibition, actives largely listed as inhibitors; gsp-mutant cells, cAMP HTRF, 30 min; 340,000 compounds, 0.4% hits; AID 624288; calls by dose curve; cell line not stated here;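 also: intracellular cAMP measured with PDE inhibitor Ro 20-1724 present during compound exposure; potency is read from the fitted curve at half-maximal effect; % is scaled to controls: 0 for no effect and ±100 for the full control effect; nearly all actives have a fitted effect of over 65% in size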
#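 HTRF cAMP measurement after 30 min RT detection following 30 min, 37C compound treatment alongside […] (added as 300 uM solution) in G418-selected cells seeded at 2000/well and grown 16–24 h.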
# The depositor's hits bear a star; ? = inconclusive; . = no result given; ! = a repeat was not active; [ ] = remark or other dose.
SMILES,RXFP1 antag,gsp agonist,RXFP1 ag,TSHR antag,gsp antag
Cc1cccn2c(=O)c(/C=C3\SC(=S)NC3=O)c(NCCCN3CCOCC3)nc12,9,10µM*,5µM*,19,16%
CN(C)CCCN(C(=O)c1ccco1)c1nc(-c2ccc(Cl)cc2)cs1,-7,10%,1%,-121*,-1%
COc1ccc(/C=C\c2onc(C)c2S(=O)(=O)N2CCC(C(=O)Nc3ccccc3OC)CC2)cc1,10,.,1%,.,.
COc1ccc(-n2c(SCC(=O)Nc3ccccc3)nc(O)cc2=O)cc1,-39,25%,-2%,-26,-12%
CCc1ccc(NC(=O)C2CCCN2S(=O)(=O)c2ccc3c(c2)CCCC(=O)N3)cc1 (stereo not given),.,.,-1%,.,.
CCOc1cc2[nH]c(=S)n(CCOC)c(=O)c2cc1OCC,?,4.5µM*,-1%,-2,9%
O=C(CN1C(=O)CCC1=O)Nc1nc(-c2ccc(Oc3ccccc3)cc2)cs1,-70*,1%,0%,-28,-23%
Fc1ccc2[nH]c3c(N4CCc5ccccc5C4)ncnc3c2c1,-31,8%[15.4 µM],-1%,?,?
CCOC(=O)c1sc2nc(C)nc(SCC(=O)N(C)C3CCS(=O)(=O)C3)c2c1C (stereo not given),0,16µM*,12%,7,8%
CCCn1c(/C=C/c2ccccc2)nc2ccccc21,-86*!,0%,11%,6,?
Cc1ccccc1-c1nc(CS(=O)(=O)CC(=O)NCCCc2ccccc2)c(C)o1,.,.,0%,.,.
COC(=O)c1cccc(Cn2c(Cl)c(/C=N/Nc3ccccc3C)sc2=O)c1,-20,-3%,-1%,-10,0%
CCOc1ccc2[nH]c(=O)c(CN(CCCN3CCOCC3)Cc3nnnn3Cc3ccc(OC)cc3)cc2c1,2,4%[15.4 µM],0%,12,.
O=C1c2cccnc2C(=O)N1Cc1ccc(F)cc1S(=O)(=O)NCc1ccco1,16,?,25µM*,6,4%
COc1ccc(-n2nc(C(=O)NCCc3ccc(OC)c(OC)c3)c3c4ccccc4n(C)c3c2=O)cc1Cl,4,.,2%,.,.
COc1ccc2c(c1)CCc1c(C(=O)N3CCOCC3)noc1-2,-12,5%,-1%,-13,-7%
O=C1/C(=C2\C(=O)N(Cc3ccc(F)cc3)c3ccccc32)SC(=S)N1CCS(=O)(=O)O,-72*,-51%,0%,-2,-1%
COc1cc2c(cc1OC)C(C)N(C(=O)c1cc3c(s1)-c1c(C)cccc1OC3)CC2 (stereo not given),.,-70%,4%,0,35µM*
COC(=O)c1ccccc1NC(=O)CSc1nc2ccccc2nc1Cc1ccccc1OC,.,.,13%,.,.
CCOc1ccc(CCNC(=O)CCCn2c(=O)c3cccn3c3cccnc32)cc1OCC,-96*!,0%,?,-4,?
COc1cccc(N2CCN(C(=O)C3CCN(S(=O)(=O)c4cccc5nonc45)CC3)CC2)c1,-6,.,3%,.,.
Cc1ccc(NC(=O)c2cc3ccccc3oc2=N)cc1,1,0%,6%,8,15%
CCOC(=O)c1c(C)n(-c2ccccc2)c2ccc(OC(=O)c3ccccc3NC(=O)C(C)(C)C)cc12,-64*,.,0%,.,.
Cn1c(O)c(/C=N/NC(=O)c2cc3ccccc3cc2O)c2ccccc21,?,-8%[15.4 µM],5%,-37,35µM*
Cc1cccc(NC(=O)C2CCN(S(=O)(=O)c3ccc4c(c3)CCCC(=O)N4)CC2)c1,.,.,2%,.,.
SMILES,RXFP1 antag,gsp agonist,RXFP1 ag,TSHR antag,gsp antag
COc1cc(C2CC(=O)N(c3ccc(C)c(Cl)c3)C3=C2C(=O)OC3)cc(OC)c1OC (stereo not given),-9,.,-4%,.,.
CCOC(=O)c1c(C)n(-c2ccccc2)c2ccc(OC(=O)c3ccccc3NC(=O)C(C)C)cc12,-32,.,-1%,.,.
COc1ccc(CCNC(=O)CSc2nc3ccsc3c(=O)n2CC2CCC(C(=O)O)CC2)cc1OC (stereo not given),-8,22%,1%,3,5%
CCOC(=O)C1CCN(C(=O)c2sc3ncn(CC(=O)N4CCCCC4)c(=O)c3c2C)CC1,2,16µM*,.,.,.
O=C(C1=C(O)C(=O)N(CCCN2CCOCC2)C1c1ccc(Cl)cc1)c1cc2ccccc2o1 (stereo not given),11,11µM*,0%,28,20%
COC(=O)c1ccc2c(=O)n(-c3ccccc3F)c(=S)[nH]c2c1,?,-24%[15.4 µM],1%,-13,-32%
NC(=O)c1ccsc1NC(=O)COC(=O)/C=C/c1ccccc1[N+](=O)[O-],-34,-5%[15.4 µM],.,-19,1%
CCc1ccc(OCc2cc(=O)n3cc(C)sc3n2)cc1,.,.,21%,.,.
Cn1c(=O)c2sccc2n2c(CCCC(=O)NCCc3ccc(S(N)(=O)=O)cc3)nnc12,20,52%[15.4 µM],28µM*,18,2%
C=CCNC(=O)c1ccc(NC(=O)C2=CSCCO2)cc1,1,-8%,-1%,-136*,6%
COc1ccc(-c2nnc(SCC(=O)NC3CCCC3)nc2-c2ccc(OC)c(OC)c2)cc1OC,-70*,.,0%,.,.
O=C(Cn1cc(S(=O)(=O)c2ccccc2)c(=O)c2cc(Cl)ccc21)Nc1ccc2c(c1)OCO2,.,.,3%,.,.
CCCCOc1ccc(C(=O)Nc2onc3c2CCCC3)cc1,-32,.,-1%,.,.
O=C(CSc1ccc2nnc(-c3ccc(F)cc3)n2n1)N1CCOCC1,.,20µM*,.,.,5%
O=C(CP(=O)(c1ccccc1)c1ccccc1)N/N=C/c1cc(Br)cc(Br)c1O,-71*,2%[15.4 µM],3%,15,-27%
O=C(NCc1nc2cccnc2n1Cc1ccc(F)cc1)c1ccccc1C(F)(F)F,3,.,1%,.,.
OCCN1CCN(c2nc(-c3ccccc3)c3cc(Br)ccc3n2)CC1,-70*,5%,8%,13,6%
COc1ccc(C(C)=O)cc1CSc1nnc(Nc2ccccc2C)s1,.,-46%,0%,0,11µM*
COc1ccc(S(=O)(=O)NCCc2cn3nc(C)c(C)nc3n2)cc1F,18,18%,9%,-88*,2%
C=CCNc1ncnc2c1ncn2C1OC(CO)C(O)C1O (stereo not given),0,25%,25µM*,-4,4%
CC(C)CCN1CCN(Cc2cccn2-c2cccnc2)CC1CCO (stereo not given),1,-21%,-2%,-4,2%
COc1ccc(C(=O)/C=C2/C(=O)Nc3ccccc32)cc1,-39,?,-4%,-12,-6%
OCCN1CCN(C(=S)Nc2cccc(C(F)(F)F)c2)CC1,-69*!,3%,1%,-4,7%
Cc1ccc(CNC(=O)c2c(C)oc3nc(C)nc(N4CCOCC4)c23)cc1,13,.,-1%,.,.
O=C1c2cccc3c([N+](=O)[O-])ccc(c23)C(=O)N1c1ccccn1,19,?,1%,58,-11%
